In the supplement of paper PMC6555819 one finds PBM binding z-score data, which are given here for 16 sequences.

What all share (test): PBM binding z-score (relative to random genomic background probes); higher = stronger binding; sequences stand for … in GC…GCGATTGACAGCGTAGAATGAAGG
Experiment [1] relates to RARb homodimer (NR concentration 270 nM). The method, boiled down:
(§1)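 Probes were double-stranded and carried 34-nt variable regions with direct-repeat seeds, single-nucleotide variants, half-site ablations and random human genomic background sequences, printed on custom Agilent 4×180K protein-binding microarrays. Arrays were incubated 1 h with ligand-free nuclear receptor dimers in PBS pH 7.4, 2% milk, 0.02% Triton X-100, 1 mM DTT, 0.2 mg/mL BSA and 0.4 mg/ml salmon testes DNA. Antibodies against each partner (one per run) detected binding, and scanned fluorescence was regression-normalized. Binding z-scores use the random background probes as reference.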

The test system of experiment [2] is RARg:RXRa (NR concentration 270 nM, RXRa partner concentration 90 nM). Summed up: as §1
Experiment [3] deals with RARg homodimer (NR concentration 270 nM). Summed up: as §1
For experiment [4], the system named is RXRa DBDmut IVT, anti-RXR (DBD mutation: RXRa K156A/R161A, NR concentration 90 nM). Summed up: as §1
For experiment [5], the system named is RXRa homodimer (NR concentration 180 nM). Summed up: as §1
Experiment [6] concerns THRa:RXRa (NR concentration 90 nM, RXRa partner concentration 90 nM). The method, boiled down: as §1
Experiment [7] concerns THRa homodimer (NR concentration 90 nM). Summed up: as §1
Experiment [8] relates to VDR:RXRa (NR concentration 270 nM, RXRa partner concentration 90 nM). The method, boiled down:
as §1

For experiment [9], the system named is VDR homodimer (NR concentration 270 nM). Summed up: as §1

TCTGCTAGGTCCGTTGGTCAGCTAACGAGCTGCC: the PBM binding z-score is -0.396 in experiment [1]; -0.454 in experiment [2]; -0.542 in experiment [3]; 0.392 in [4]; -0.5 in experiment [5]; -0.748 in experiment [6]. Also, the PBM binding z-score in [7] was -1.13; in experiment [8] it was -0.499; in experiment [9] it was -0.592.

Consider CTCGAAAGGTCGTGCTCAGGTGAATATACCAAAC, for which the PBM binding z-score in [1] was 3.06; in experiment [2] it was 5.46; in experiment [3], 4.17; in experiment [4], 2.45; in [5], 5.01; in experiment [6], 4.38. For the same sequence, the PBM binding z-score in experiment [7] amounted to 1.6; in experiment [8], 3.77; in experiment [9], 1.27.

In the case of TCTATTAGTTGAAGGGCATCCGACGAGTCCGTTT, the PBM binding z-score was found to be 0.904 in [1]; 0.374 in experiment [2]; 0.361 in experiment [3]; 1.86 in [4]; 0.598 in [5]; 0.0886 in [6]. The PBM binding z-score in experiment [7] was determined as 0.288; in [8], 1.08; in [9] it was 1.51.

As for CTCGAAAGGTGGGTTGAGGTGAGTATACGGATAA, the PBM binding z-score is 1.3 in experiment [1]; 0.297 in experiment [2]; 0.548 in experiment [3]; -0.0446 in experiment [4]; 0.396 in experiment [5]; 4.18 in [6]. The PBM binding z-score was 1.75 in [7], 0.817 in experiment [8] and 0.756 in experiment [9].

Take CAAACTAGGTCAAGGTCAGAGTCGGTTTGTGCCA: the PBM binding z-score in experiment [1] came out at 4.8; in [2], 5.32; in experiment [3] it was 6.42; in experiment [4] it was 2.33; in [5] it was 4.6; in experiment [6], 4.29. In addition, the PBM binding z-score in [7] came out at 3.28; in experiment [8], 3.93; in [9] it was 2.79.

Regarding ACTAGTTGGTCAGATGAGGTCACACACAATTCGG, the PBM binding z-score in experiment [1] turned out to be 4.39; in experiment [2], 3.94; in experiment [3] it was 3.9; in experiment [4], 1.44; in experiment [5], 4.3; in [6], 4.8. Also, the PBM binding z-score in [7] was determined as 4.95; in experiment [8] it was 4.58; in [9] it was 4.21.

Turning to GCTGCTAGGTCAACTGATGGTTAGCTAAAGCTCG, the PBM binding z-score in experiment [1] is 3.25; in [2] it was 4.51; in [3], 5.52; in [4], 1.85; in experiment [5], 2.81; in [6], 2.94. Besides, the PBM binding z-score in experiment [7] is 0.862; in experiment [8], 1.39; in experiment [9], -0.316.

Turning to AGAATGAGGTTAAGATCAGAGAAACAGAATACAT, the PBM binding z-score in experiment [1] was determined as 0.686; in [2], 2.05; in experiment [3], 1.45; in experiment [4] it was 0.652; in experiment [5], 2.36; in [6] it was 2.29. In addition, the PBM binding z-score turned out to be 0.47 in experiment [7], 1.11 in [8] and 0.291 in experiment [9].

ACTATTAGTTGAGACGAGAGCAACCGATAGGTTG: the PBM binding z-score was -0.441 in [1]; 0.044 in experiment [2]; 0.359 in experiment [3]; -0.00279 in [4]; 0.11 in [5]; -0.0893 in [6]. Moreover, the PBM binding z-score was -0.555 in experiment [7], 0.00985 in experiment [8] and -0.215 in experiment [9].

For the sequence CTTACTGGGCCAAAAAGGTCATTGATGCCGATAA, the PBM binding z-score in [1] stood at 4.5; in experiment [2] it was 4.8; in experiment [3], 4.65; in experiment [4] it was 1.08; in experiment [5], 5.37; in experiment [6], 3.21. The values for the PBM binding z-score in experiment [7], in [8] and in [9] were 0.313, 4.92 and 2.72, respectively.

Regarding TATGCTAGGTCAGTTGGTCAGCTAACGAGCTGCC, the PBM binding z-score in experiment [1] was 2.5; in [2], 2.62; in experiment [3] it was 3.34; in experiment [4] it was -0.0461; in experiment [5], 1.06; in experiment [6] it was 1.3. Also, the PBM binding z-score in experiment [7] is 0.034; in experiment [8] it was 0.137; in [9], -0.256.

For CGTCCTAGGTCAGAGAGGTCAGTGAATGCCGAGT, the PBM binding z-score in [1] was 4.71; in experiment [2], 5.31; in experiment [3], 5.94; in experiment [4], 1.92; in experiment [5], 4.49; in experiment [6], 3.77. Moreover, the PBM binding z-score in experiment [7] was 1.92; in [8], 6.8; in experiment [9] it was 3.9.

As to CCTACTGGTCCATTCAGAGGTCATTGATCATATG, the PBM binding z-score worked out at 4.13 in experiment [1]; 3.66 in experiment [2]; 2.62 in [3]; 1.73 in experiment [4]; 3.92 in experiment [5]; 2.91 in experiment [6]. Further, the PBM binding z-score came out at 2.07 in experiment [7], 4.24 in experiment [8] and 4.16 in experiment [9].

As for CCAAGCAGGCCAATCTGGGTCACTCAAGGCTTGA, the PBM binding z-score in experiment [1] is 2.26; in experiment [2], 1.4; in experiment [3], 1.34; in [4] it was 0.0779; in [5] it was 1.25; in [6], 3.74. Also, the results for the PBM binding z-score in experiment [7], in experiment [8] and in experiment [9] were 0.319, 0.733 and 0.154, respectively.

Turning to CCTGCTAGGTCAATGGTCATCTAAAGCAGCTCGC, the PBM binding z-score in experiment [1] worked out at 2.97; in experiment [2], 3.73; in experiment [3], 4.61; in experiment [4], 1.79; in [5] it was 2.51; in [6] it was 2.23. Moreover, the PBM binding z-score was determined as 0.612 in [7], 1.31 in experiment [8] and 0.333 in experiment [9].

Regarding CGAACTAGGTCACCGGAAGGTCAAAGTCCGCATG, the PBM binding z-score turned out to be 5.45 in [1]; 8.27 in experiment [2]; 7.14 in [3]; 2.43 in experiment [4]; 6.38 in experiment [5]; 4.36 in experiment [6]. The figures for the PBM binding z-score in [7], in experiment [8] and in experiment [9] were 2.81, 5.8 and 4.01, respectively.
